RGS4 inhibitor: human RGS4 inhibition | Potency, µM (series often up to 114 µM), for the others: at the highest dose activity change, negative = inhibition, usual class: inhibitors | 390,000 compounds, 0.039% hits | Transcreener GDP fluorescence polarization, RGS4-accelerated GTP hydrolysis; further: on the % scale 0 is the no-effect control and ±100 the full control effect; nearly all actives have a fitted effect of over 75% in size
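MLSMR compounds (23 nl, pin-transferred) preincubated 10 min at room temperature with a 500nM (2x) first reagent, then RGS4 at 900nM (2x) plus Transcreener GDP mix added; fluorescence polarization (620/688 nm) read before and after 90 min at 30 °C.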
GRP78 ERSR act: inducers of ER stress response in human glioma cells; U87-MG GRP78 promoter luciferase reporter, 16 h; Potency, µM, for inactives: at the top dose activation, actives largely listed as activators; 420,000 compounds, 0.02% hits; further: series mostly up to about 76 µM; % of control where 0% means no effect; nearly all actives have a fitted effect of over 35% in size
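Stably transfected U87-MG glioma cells carrying a GRP78-based luciferase sensor; 16 h compound incubation. Luminescence end-point read 10 min after Bright-Glo addition at room temperature.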
Anesthetic bind: binds horse apoferritin like a general anesthetic. apoferritin/1-aminoanthracene competitive binding, fluorescence. Potency, µM (top dose mostly 77.5 µM), without a hit: top-dose activity change, negative = displacement, usual class: inhibitors. 350,000 compounds, 0.074% hits. AID 485281; further: on the % scale 0 is the no-effect control and ±100 the full control effect; nearly all actives have a fitted effect of over 20% in size
Target sequence (P02791 2-175 limits assumed): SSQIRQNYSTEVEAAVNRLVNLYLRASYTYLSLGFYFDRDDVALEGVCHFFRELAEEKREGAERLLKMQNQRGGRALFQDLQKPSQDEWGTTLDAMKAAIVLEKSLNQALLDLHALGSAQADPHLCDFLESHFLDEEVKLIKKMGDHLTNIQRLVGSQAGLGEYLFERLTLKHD
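Concentration-response curves derived by four-parameter Hill fitting of normalized fluorescence, where compounds displaced 1-AMA from 10 uM horse apoferritin following a brief 10 min room-temperature incubation; propofol titration acted as positive control.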
Pin1 inh: human Pin1 inhibition; Potency, µM (doses to about 115 µM), inactives show at the top dose activity, negative = inhibition, usual class: inhibitors; Pin1 FP peptide displacement, HiFluor488, 10 min; Q13526; 390,000 compounds, 0.009% hits; active means well fitted inhibition curve with a large enough effect in the polarisation, with a control signal flat, not every such curve was filed as active; inconclusive means small, poorly fitted or top-dose-only effect, or effect the other way, or a change in a side signal; inactive means no such curve, though single readings can be large or run the other way; the % refers to the polarisation; further: on the % scale 0 is the no-effect control and ±100 the full control effect
Mm-Cpn inhibitor: M. maripaludis TRiC chaperonin inhibition; purified Mm-Cpn ATPase, ADP Transcreener TR-FRET; Potency, µM (titrated, usually from 76.9 µM), for inactives: at the highest dose activity, negative = inhibition, hits mostly inhibitors; 330,000 compounds, 0.031% hits; AID 504842; further: on the % scale 0 is the no-effect control and ±100 the full control effect; nearly all actives have a fitted effect of over 80% in size
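Compound-treated chaperonin, 25 nM final, turns over 10 uM ATP at 37°C for 30 min following a 10 min preincubation; ADP generated competes with ADP-d2 for Eu-cryptate antibody, lowering FRET.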
B2AR arrestin: recruits beta-arrestin to the human beta2-adrenergic receptor; Potency, µM (highest dose often 46.1 µM), for inactives: at the top dose activation, most hits filed as activators; 330,000 compounds, 0.02% hits; beta-arrestin recruitment to beta2AR, cell-based reporter; P07550;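 further: 0% = DMSO controls and full agonism = EC100 isoproterenol or metaproterenol; nearly all actives have a fitted effect of over 65% in size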
Target sequence (P07550 whole entry, looked up): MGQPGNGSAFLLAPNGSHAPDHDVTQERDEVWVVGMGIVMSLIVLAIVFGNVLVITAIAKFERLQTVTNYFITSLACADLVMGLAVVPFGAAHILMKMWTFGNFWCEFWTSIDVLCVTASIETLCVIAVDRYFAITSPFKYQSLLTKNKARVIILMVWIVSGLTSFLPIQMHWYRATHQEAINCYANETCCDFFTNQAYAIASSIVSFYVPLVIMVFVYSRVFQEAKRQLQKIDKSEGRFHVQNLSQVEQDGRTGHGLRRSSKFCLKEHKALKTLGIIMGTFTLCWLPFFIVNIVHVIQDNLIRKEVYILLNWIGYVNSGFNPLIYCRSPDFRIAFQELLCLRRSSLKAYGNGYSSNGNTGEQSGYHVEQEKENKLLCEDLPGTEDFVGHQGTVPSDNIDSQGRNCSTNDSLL
* hit, by the source's call; ? = inconclusive; . = no result shown; ! = a repeat was not active; [ ] = dose if it differs, or a comment. Most compounds without a hit are left out; they make up all but 0.17% or so of the library. Unless noted, the call rests on the fitted dose curve; in most records, active means well fitted curve in the direction sought with a large enough effect; inconclusive means small, poorly fitted or top-dose-only effect, or another doubt; inactive means no such curve, though single readings can be large; an effect the other way counts as inactive or inconclusive. Potency means the concentration at half of the fitted maximal effect.

SMILES	RGS4 inhibitor	GRP78 ERSR act	Anesthetic bind	Pin1 inh	Mm-Cpn inhibitor	B2AR arrestin
CCC/C(=N\NC(=O)CNC(=O)c1ccc(Cl)cc1)c1ccccc1	8%	0%	16µM*	-3%	5%	0%
Cc1cc(C(C)(C)C)c(O)c(C(C)(C)C)c1	-2%	-2%	5%	4%	-1%	0%
COc1ccc2c(-c3ccc(OCCN4CCCCC4)cc3)c(-c3ccccc3OC)sc2c1	2%	-4%	.	2%	-28%	-2%
Cc1c([S+](=O)([O-])N2CCN([S+](=O)([O-])c3c(F)cccc3F)CC2)sc2ccc(Cl)cc12	.	.	.	-1%	.	.
CCCCCc1cc(O)c2c(C)cc(=O)oc2c1	-17%	-7%	-12%	-12%	-14%	0%
COc1cc(C(=O)Nc2ccc(S(=O)(=O)Nc3cnc4ccccc4n3)cc2)cc(OC)c1OC	-10%	32µM*	-6%	5%	-1%	-1%
CCOC(=O)Cn1c(=O)oc2cc(S(=O)(=O)N(C)Cc3ccccc3)ccc21	-40%[56.9 µM]	-4%	0%	-5%	-6%	0%
O=C(CNC(=O)c1ccc(Cl)cc1Cl)OCC(=O)c1ccc2c(c1)OCCO2	-11%	0%	14µM*	3%	-1%	0%
O=C(Cc1ccccc1)Nc1nc2ccc(Cl)cc2c2nc(-c3ccco3)nn12	38µM*	-5%	-1%	.	.	.
COc1cc(/C=C/c2ccc3c(Br)cc(Br)c(O)c3n2)ccc1O	?	28µM*	-7%	23%	4%	?
Cc1c(Cl)cccc1Nc1nc(NCCO)c2ccccc2n1	0%	32µM*	-12%	4%	2%	0%
CC(=O)Nc1sc2c(c1-c1ccccc1)CCNC2	.	.	.	-4%	.	.
O=c1c2ccccc2nc2sc(Nc3ccc4c(c3)CNC4)nn12	.	.	.	0%	.	.
Cc1cccc(C2=NN(c3ccccc3)[C@@H](C(=O)N3CCOC3=O)[C@@H]2c2ccc(F)cc2)c1	3%	-3%	291%	?	32µM*	0%
Cc1ccc(S(=O)(=O)C/N=C(/NC(=S)N(c2ccccc2)c2ccccc2)c2ccccc2)cc1	?	-1%	14µM*	-18%	-4%	0%
Oc1c(CN2CCc3ccccc3C2)cc(Cl)c2cccnc12	-37%	-4%	?	-13%	0%	7.1µM*
COc1ccc(C2Nc3ccccc3C(=O)N2CCc2ccccc2)cc1COc1ccc(NC(C)=O)cc1 (stereo not drawn)	.	.	.	-3%	.	.
OCc1ccc(-c2nn(Cc3ccccc3)c3ccccc23)o1	24µM*!	1%	.	5%	-3%	0%
COc1ccc(C2Nc3ccccc3C(=O)N2Cc2ccccc2)cc1COc1ccc(NC(=O)c2ccccc2)cc1 (stereo not drawn)	.	.	.	12%	.	.
CCc1nn2c(=O)cc(NC3CNC3)nc2s1	.	.	.	40%	.	.
O=C(N[C@@H](Cc1ccccc1)C(=O)CCl)OCc1ccccc1	3.4µM*	-14%	.	-2%	0%	0%
O=S1(=O)N=C(Oc2ccccc2C(F)(F)F)c2ccccc21	.	.	.	-3%	.	.
CCCc1[nH]nc2c1C(C1CCCCC1)C(C#N)=C(N)O2 (stereo not drawn)	13%	35µM*	-6%	5%	4%	0%
CC[C@H](C)[C@@H]1NC(=O)[C@H](Cc2ccc(O)cc2)NC(=O)[C@@H](N)CSSC[C@@H](C(=O)N2CCC[C@H]2C(=O)N[C@@H](CC(C)C)C(=O)NCC(N)=O)NC(=O)[C@H](CC(N)=O)NC(=O)[C@H](CCC(N)=O)NC1=O	.	-3%	-6%	.	.	.
COc1cc(SSc2cc(OC)cc([N+](=O)[O-])c2N)c(N)c([N+](=O)[O-])c1	-119%	-1%	-18%	-13%	-4%	14µM*
SMILES	RGS4 inhibitor	GRP78 ERSR act	Anesthetic bind	Pin1 inh	Mm-Cpn inhibitor	B2AR arrestin
CSc1nc(N)c2ncn([C@@H]3O[C@H](COP(=O)(O)OP(=O)(O)OP(=O)(O)O)[C@@H](O)[C@H]3O)c2n1	12µM*!	-3%	-1%	.	.	.
O=C(Cc1ccccc1)n1nc(-c2ccco2)nc1SCc1ccccc1	-21%	4%	?	2%	0%	0%
CC(C)(C)OC(=O)NCC(=O)NNC(=O)c1cc2ccccc2[nH]1	.	.	.	1%	.	.
CCOC(=O)C1CCN(C(=O)Cn2ncc3c4ccccc4n(Cc4ccccc4)c3c2=O)CC1	-21%	32µM*	-2%	25%	.	.
COc1ccc(C2Nc3ccccc3C(=O)N2Cc2ccccc2)cc1OCc1ccc(NC(C)=O)cc1 (stereo not drawn)	.	.	.	24%	.	.
Cc1cc2ccccc2n1CCNC(=O)c1ccccc1	?	-8%	?	?	40µM*	-1%
OCCN1CCN(C(c2cccs2)c2ccc3cccnc3c2O)CC1 (stereo not drawn)	.	.	32µM*	.	1%	3%
Cc1cc(C)c(NC(=O)C2CCN(C(=O)N3CCOc4ccccc43)CC2)c(C)c1	-3%	0%	?	-8%	.	.
O=c1cc(-c2ccccc2)oc2cccc(O)c12	8.4µM*!	1%	-5%	-2%	.	.
COC(=O)c1c(-c2ccc(N(C)C)cc2)sc2ccc(OC)cc12	-10%	0%	.	4%	-1%	0%
COc1ccc(N2C(=O)CS/C2=N\C(=S)Nc2ccccc2)cc1	-3%	-4%	-1%	8%	-14%	5.6µM*
C=CCn1c(C2CC2)n[nH]c1=S	-1%[56.9 µM]	-2%	-15%	3%	0%	-1%
C/C(Cc1ccccc1)=N\NC(=O)CNC(=O)c1ccc(Cl)cc1	-31%	-2%	-19%	-2%	0%	1%
Fc1ccc(CSc2nnc(Cc3sc(-c4ccccc4)nc3-c3ccccc3)o2)cc1	9%	-3%	-14%	-5%	-11%	-1%
N#C/C(=C\c1c(Cl)cccc1Cl)c1nc2ccccc2o1	-6%	-6%	-6%	24%	1%	23µM*
CCCCCCCCCCCCCCCCCCc1ccc(C(=O)/C=C/C(=O)O)cc1	?	-5%	-13%	.	.	.
CCCCCC(=O)NNC(=O)Nc1ccccc1	-20%	-4%	5%	6%	0%	0%
Nc1[nH]ncc1N=Nc1ccc(Cl)cc1	0%	-6%	32µM*	1%	1%	-1%
CC(C)(C)NNC(=S)Nc1cccc(C(F)(F)F)c1	-14%	-8%	3%	-8%	-1%	?
COc1ccc(O)c(C2Nc3ccccc3C(=O)N2Cc2ccccc2)c1 (stereo not drawn)	.	.	.	1%	.	.
CC1C/C(=N\NC(N)=S)c2cc(Cl)ccc2S1 (stereo not drawn)	-29%	-1%	5%	?	-13%	6.3µM*
O=c1c2ccccc2nc2sc(NCc3ccc(Cc4ccccc4)cc3)nn12	.	.	.	8%	.	.
COc1ccc(-c2cc(=O)oc3cc(OCC(=O)N4CCOCC4)ccc23)cc1	11%	-3%	-13%	1%	-17%	0%
O=c1c(-c2c(O)cc(O)c3c2O[C@H](c2ccc(O)cc2)CC3)c(-c2ccc(O)cc2)oc2cc(O)cc(O)c12	-17%	5%	.	?	35µM*	0%
